LANA-H2B inh – blockers of LANA interaction with H2A/H2B – biochemical, FP readout, HTS, primary screen; Protein LANA1 (Human herpesvirus 8 type P (isolate GK18)), Q9QR71; cell-free LANA-H2A/H2B peptide, fluorescence polarization; inhibition, % (concentration not given with the values); 320,000 compounds, 0.6% hits; in the data active = inhibition mostly above about 10%, no sharp cut-off; inactive = mostly below about 6.7%
Target sequence (Q9QR71 whole entry, looked up): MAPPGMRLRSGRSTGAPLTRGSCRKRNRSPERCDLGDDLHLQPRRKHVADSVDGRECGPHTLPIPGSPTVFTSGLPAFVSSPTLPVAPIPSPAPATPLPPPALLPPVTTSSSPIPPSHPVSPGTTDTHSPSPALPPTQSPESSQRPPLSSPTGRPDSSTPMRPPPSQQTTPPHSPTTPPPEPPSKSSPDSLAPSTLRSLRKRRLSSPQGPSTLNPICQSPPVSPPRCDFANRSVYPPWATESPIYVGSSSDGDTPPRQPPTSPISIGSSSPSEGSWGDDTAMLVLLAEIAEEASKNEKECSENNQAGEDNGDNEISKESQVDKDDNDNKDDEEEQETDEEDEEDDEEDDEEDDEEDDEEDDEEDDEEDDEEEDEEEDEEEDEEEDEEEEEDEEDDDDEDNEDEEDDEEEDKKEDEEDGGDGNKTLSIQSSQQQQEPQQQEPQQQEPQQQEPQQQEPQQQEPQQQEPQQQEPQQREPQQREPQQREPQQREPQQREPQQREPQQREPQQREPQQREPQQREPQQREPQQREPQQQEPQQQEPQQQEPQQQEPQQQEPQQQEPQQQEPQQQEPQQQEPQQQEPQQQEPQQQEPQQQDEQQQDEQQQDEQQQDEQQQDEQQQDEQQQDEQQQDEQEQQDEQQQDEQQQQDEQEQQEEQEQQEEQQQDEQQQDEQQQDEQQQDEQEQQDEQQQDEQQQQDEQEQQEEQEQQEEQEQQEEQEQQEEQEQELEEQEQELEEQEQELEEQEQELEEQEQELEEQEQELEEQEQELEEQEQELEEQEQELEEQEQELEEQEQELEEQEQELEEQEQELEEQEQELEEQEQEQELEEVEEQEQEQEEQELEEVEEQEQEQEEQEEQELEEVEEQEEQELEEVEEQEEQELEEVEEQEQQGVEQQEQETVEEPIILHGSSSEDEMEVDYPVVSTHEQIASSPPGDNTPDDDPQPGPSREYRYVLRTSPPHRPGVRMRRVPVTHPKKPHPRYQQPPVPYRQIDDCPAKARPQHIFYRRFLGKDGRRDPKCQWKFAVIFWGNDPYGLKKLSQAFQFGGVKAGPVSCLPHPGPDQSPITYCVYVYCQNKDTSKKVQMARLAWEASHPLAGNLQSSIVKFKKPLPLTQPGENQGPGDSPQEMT
IDE cell inh – human IDE inhibitors in live cells, primary screen, fluorescence polarization, HEK cells, FAbetaB substrate; Insulin-degrading enzyme (Homo sapiens), P14735; FAbetaB cleavage; inhibition, % at 5.59 µM; 320,000 compounds, 0.41% hits;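 active = percent inhibition above the average of all tested compounds plus 3 SD, set per screening campaign, cut at about 16% in these data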;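 note: IDE supplied by intact live HEK cells; FP after avidin binding of uncleaved biotin substrate so inhibition keeps polarization high; 0% = DMSO wells and 100% = 60 µM reference IDE inhibitor Ii1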
Mot1-301 SUMO – yeast Mot1-301 growth rescue at high temperature, primary screen, SUMOylation pathway inhibitor project, S. cerevisiae, ATP luminescence, 38.5C. 320,000 compounds, 1% hits. S. cerevisiae Mot1-301 growth rescue; percent above DMSO median, 100 means doubled. AID 2716, 2010. growth rescue, % at 18.8 µM;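 active = every valid replicate shows activation above 250% relative to neutral control wells; inactive = the rest, any valid replicate at or below 250%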;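 note: OY570 slx delta 5 strain wells were the positive control but not used for scaling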
IDE cell activ – human IDE activators in live cells, primary screen, fluorescence polarization, HEK cells, FAbeta-B substrate; Insulin-degrading enzyme (Homo sapiens), P14735; FAbeta-B cleavage; 0% vehicle, 100% cell-free pure enzyme wells; activation, % at 5.96 µM; 340,000 compounds, 0.073% hits; AID 493087, 2011;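 active = activation above the mean of all tested compounds plus 3 SD, set per screening campaign, cut at about 17% in these data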
HDAC3 inhib – HDAC3 deacetylase inhibitors, primary screen, biochemical, fluorescence, cell-free homogeneous | AID 2718, 2010 | recombinant HDAC3, fluorogenic peptide/trypsin coupled | Histone deacetylase 3 (Homo sapiens), O15379 | inhibition, % at 8.3 µM | 320,000 compounds, 0.15% hits; in the data active = inhibition above about 26%, passing the limit was not always enough; inconclusive = no clear call, values can overlap the other calls
IDE inh confirm – human IDE inhibitors in live cells, confirmation, fluorescence polarization, HEK cells, FAbetaB substrate; shares compounds with IDE cell inh; FAbetaB cleavage; 1,200 compounds, 51% hits; inhibition, % at 5.59 µM; AID 435028, 2010;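 active = mean inhibition across triplicate wells above the cutoff set by the earlier primary insulin-degrading enzyme screen, cut at about 16% in these data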;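 note: 0% = DMSO wells and 100% = 60 µM reference IDE inhibitor Ii1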
HEK cytotox – cytotoxicity in HEK cells, cytotoxicity control for IDE inhibitor project, cell-based, luminescence | shares compounds with IDE cell inh | HEK293 cytotoxicity, ATP luminescence | inhibition, % at 5.59 µM | 1,200 compounds, 28% hits | AID 449730, 2010; in the data active = inhibition above about 22%;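 note: 0% = vehicle wells and 100% = reference cytotoxic drug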
Numbers without * were called inactive. Sampled rows, rich in hits. Any-hit rate of the full collection: about 2.1%.

Results for CCN(CC)c1ccc2cc(C=O)c(=O)oc2c1 ?
LANA-H2B inh: -64.4; IDE cell inh: 90.5*; Mot1-301 SUMO: -25.4; IDE cell activ: -68.9; HDAC3 inhib: 4.6; IDE inh confirm: 67.3*; HEK cytotox: 12.2

Results for CC(=O)c1sc(N/N=C\c2cccc(Br)c2)nc1C ?
LANA-H2B inh: -0.3; IDE cell inh: 40.0*; Mot1-301 SUMO: 2.7; IDE cell activ: -76.3; HDAC3 inhib: -2.2; IDE inh confirm: 105.5*; HEK cytotox: 14.7

How did Nc1ccc2nc3c(=O)n(C4CCCCC4)c(=O)[nH]c3nc2c1 do in these assays?
LANA-H2B inh: 72.2*; IDE cell inh: 57.2*; Mot1-301 SUMO: 5.1; IDE cell activ: -50.2; IDE inh confirm: 88.2*; HEK cytotox: 13.4

What do the screens show for `CCCCCCNC(=O)N[C@H](C(=O)NCCC[C@H]1CN2C(=NC[C@H]2C)N1CCC(c1ccccc1)c1ccccc1)C(C)O` (stereo not given in full)?
LANA-H2B inh: 1.3; IDE cell inh: 16.4*; Mot1-301 SUMO: -12.0; IDE cell activ: -16.5; HDAC3 inhib: 9.0; IDE inh confirm: 5.2; HEK cytotox: 37.7*

What do the screens show for `COC(=O)C1CCCN1S(=O)(=O)c1ccccc1NC(=O)c1cc(OC)c(OC)c(OC)c1` (stereo not given)?
LANA-H2B inh: 0.7; IDE cell inh: -1.0; Mot1-301 SUMO: 186.7; IDE cell activ: 2.3; HDAC3 inhib: -12.0

Results for c1ccc(-n2ncc3c(NCc4ccco4)ncnc32)cc1 ?
LANA-H2B inh: -1.6; IDE cell inh: -0.6; Mot1-301 SUMO: 13.2; IDE cell activ: 1.1; HDAC3 inhib: 0.8

Results for COc1ccc(-n2sc3ccc(F)cc3c2=O)cc1 ?
LANA-H2B inh: 2.5; IDE cell inh: 57.9*; Mot1-301 SUMO: 249.4; IDE cell activ: -22.9; HDAC3 inhib: inconclusive; IDE inh confirm: 34.5*; HEK cytotox: 80.9*

What do the screens show for `CC1CCCCC1NC(=O)CN(C)S(=O)(=O)c1ccc2c(c1)c(=O)n(C)c(=O)n2C` (stereo not given)?
LANA-H2B inh: -6.8; IDE cell inh: 0.0; Mot1-301 SUMO: -4.3; IDE cell activ: 2.3; HDAC3 inhib: 7.9

How did COc1ccc(C(=O)N2CCSC2=S)cc1OC do in these assays?
LANA-H2B inh: -0.5; IDE cell inh: 7.2; Mot1-301 SUMO: 10.3; IDE cell activ: 9.3; HDAC3 inhib: inconclusive

What do the screens show for `O=C(N/N=C/c1cccc(F)c1)c1c(O)c2c([nH]c1=O)CCCC2`?
LANA-H2B inh: -5.9; IDE cell inh: 3.9; Mot1-301 SUMO: -2.3; IDE cell activ: 0.6; HDAC3 inhib: -4.4

How did COc1cc(OC)c(S(=O)(=O)N2CCOCC2)cc1S(=O)(=O)N1CCOCC1 do in these assays?
LANA-H2B inh: 6.1; IDE cell inh: -1.7; Mot1-301 SUMO: 4.0; IDE cell activ: 6.2; HDAC3 inhib: 1.9

What do the screens show for `COc1cc(/C=C/C(=O)c2ccc3c(c2)OCO3)cc(Cl)c1O`?
LANA-H2B inh: 4.5; IDE cell inh: 160.4*; Mot1-301 SUMO: -32.7; IDE cell activ: -203.2; HDAC3 inhib: 14.9; IDE inh confirm: 88.0*; HEK cytotox: 12.5

How did Cc1ccc(C(=O)N2CCN(S(=O)(=O)c3ccc(C(C)C)cc3)CC2)s1 do in these assays?
LANA-H2B inh: 2.6; IDE cell inh: -5.6; Mot1-301 SUMO: 62.3; IDE cell activ: 3.3; HDAC3 inhib: 1.6

Results for CCOc1ncccc1C(=O)OCC(=O)NC(=O)c1ccccc1 ?
LANA-H2B inh: 2.8; IDE cell inh: 0.1; Mot1-301 SUMO: -6.3; IDE cell activ: 2.3; HDAC3 inhib: -2.6

What do the screens show for `Cc1c(C(=O)Nc2ccc3c(c2)OCO3)sc2nc(-c3ccccc3)cn12`?
LANA-H2B inh: 3.6; IDE cell inh: 10.6; Mot1-301 SUMO: -7.7; IDE cell activ: -5.8; HDAC3 inhib: -9.4

Screening results deposited in PubChem by several laboratories.
